# According to the supplement of paper PMC6555819:
# Columns and labels:
# Experiment in all cases: PBM binding z-score (relative to random genomic background probes); higher = stronger binding; sequences stand for … in GC…GCGATTGACAGCGTAGAATGAAGG
# [1] = system: RARb homodimer (NR concentration 270 nM)
# Method in brief: (§1)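 Probes were double-stranded and carried 34-nt variable regions with direct-repeat seeds, single-nucleotide variants, half-site ablations and random human genomic background sequences, printed on custom Agilent 4×180K protein-binding microarrays. Arrays were incubated 1 h with ligand-free nuclear receptor dimers in PBS pH 7.4, 2% milk, 0.02% Triton X-100, 1 mM DTT, 0.2 mg/mL BSA and 0.4 mg/ml salmon testes DNA. Antibodies against each partner (one per run) detected binding, and scanned fluorescence was regression-normalized. Binding z-scores use the random background probes as reference.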
# [2] = system: RARg:RXRa (NR concentration 270 nM, RXRa partner concentration 90 nM)
# Method in brief: as §1
# [3] = system: RARg homodimer (NR concentration 270 nM)
# Method in brief: as §1
# [4] = system: RXRa DBDmut IVT, anti-RXR (DBD mutation: RXRa K156A/R161A, NR concentration 90 nM)
# Method in brief: as §1
# [5] = system: RXRa homodimer (NR concentration 180 nM)
# Method in brief: as §1
# [6] = system: THRa:RXRa (NR concentration 90 nM, RXRa partner concentration 90 nM)
# Method in brief: as §1
# [7] = system: THRa homodimer (NR concentration 90 nM)
# Method in brief: as §1
# [8] = system: VDR homodimer (NR concentration 270 nM)
# Method in brief: as §1
Sequence,PBM binding z-score [1],PBM binding z-score [2],PBM binding z-score [3],PBM binding z-score [4],PBM binding z-score [5],PBM binding z-score [6],PBM binding z-score [7],PBM binding z-score [8]
CAGACTGGGGCAAAGGTTACCATACTCAGTACGA,2.35,3.54,2.64,0.804,3.83,1.97,0.0193,0.311
CGTGAAAGTTCAAGGTAACGTAACAGAAAGCAGC,3.23,5.05,5.85,4.44,4.04,3.07,0.878,3.01
AGTCAAAGTTCATCTAGGTTACGTAAGATATGCT,4.3,5.85,6.39,4.52,5.4,3.45,0.553,6.02
AGCTCTAGGTAACCAAGTTCAGTGAATGCCGAAC,1.25,0.159,0.348,0.428,0.269,1.14,0.629,2.43
TTAACAAGGTGAAGGTCGTTGATCCCTCTGTAGA,1.5,1.38,1.26,0.219,1.88,2.4,0.923,0.715
TGTCAAGGTTCAAAGGTAACGTAAGTATCCACAC,1.99,4.38,3.11,4.37,6.08,3.12,-0.0609,4.49
CGAACCAGGTCAGAACAGGACAGTGAAGGATGAT,2.14,2.84,3.33,0.868,2.06,3.69,0.812,0.276
CCTACTGGGCCACGAAAGGTCACTGATTCAGTGA,4.67,4.7,4.98,-0.0819,4.93,3.84,1.03,0.962
CATAGTTGGTCAGGAGGTCACACACCGGATATGA,4.18,5.09,4.47,0.639,4.6,3.46,2.32,3.09
CGAACTAGGTCATTGACAGGGCAGTGAATAGTAA,2.93,5.12,4.41,2.54,2.89,2.64,0.623,1.08
ACAGACAGGTGATGAAGGTAAATCAGGCTATCAT,0.0548,0.28,0.373,-0.384,0.316,0.885,-0.061,-0.34
ATCGAAAGGTCGACGAGGTTAGTATACACCGTTT,3.1,4.27,4.18,1.45,4.55,3.37,0.478,2.31
GTATATAGGTAATACAAGGTGAAAGTCCGATTGT,1.06,0.647,0.697,0.401,0.751,4.18,1.48,0.367
AATCGGAGGACAAAGGTCAGAGCTACGCCAGTGA,4.37,5.79,4.98,0.662,4.98,3.55,0.579,1.36
ATATGTAGGTTACATCCGGGTCATTGAGGCTATG,3,3.72,2.07,1.25,3.12,3.92,2.69,2.7
TCTTGTAGATCAGCAGGTTGAGAAAGCTGGCCAA,-0.505,-0.343,-0.727,0.441,0.0477,-0.234,-0.41,-0.222
CAAACTAGGTCAAGGTCAAAGCCGGTTTGTGCCA,5.03,6.1,6.74,2.67,5.67,4.39,3.5,3.55
TCATATAGGTAAACAGGTGAAATTCCGTAAGTTA,0.605,0.589,0.48,1.58,1.07,0.752,0.651,0.614
TATACACGGTCAAAGGCCAGAGTACGAATGTCGA,2.33,2.53,2.87,0.0328,1.45,0.581,-0.253,0.761
CCCAGTTGGTCAAGGTCACACACGCTATAGGTAC,4.34,4.75,4.74,2.13,4.74,4.16,4.46,4.2
CCTATTTGGTCAGGAGGTCACACACCGGATATGA,4.24,5.12,4.67,1.25,5.03,3.54,2.66,2.61

Sequence,PBM binding z-score [1],PBM binding z-score [2],PBM binding z-score [3],PBM binding z-score [4],PBM binding z-score [5],PBM binding z-score [6],PBM binding z-score [7],PBM binding z-score [8]
CCTTACGGGTCACTGACAGGTAATAGCATTTGGA,2.83,5.08,4.26,1.55,4.7,2.64,0.085,0.456
ACTAGCAGTCCAAGTTTGGGTCACTCAAACAAAG,1.97,0.986,0.834,0.395,0.691,2.16,1.07,0.0671
ATCTCTAGGTAAAAGTGCAGTGAATCCCGAGGAT,0.183,0.363,0.23,-0.0923,0.454,0.235,-0.373,0.138
CAAACTAGTTCACGAAAGGTCAAAGTCGAATGAC,5.1,6.68,6.48,3.07,7.49,4.5,1.16,4.41
GCTATTAGTTGAAAGTGCAACCGAATGATTCTCG,0.667,0.42,0.38,1.14,0.575,0.147,-0.293,0.388
TCGAGTAGGTCAGTCGGGGCATTCAGCCAACATA,2.3,2.49,3.17,0.903,1.32,2.4,-0.201,1.42
ATCTCTAGGTAAAAGTTCAGTGACTCCCGAGGAT,2.46,2.04,2.16,0.624,1.75,1.32,0.142,1.69
GCTAGCAGGCCATTTAGGTCACTCAATGACGGGC,2.27,1.47,1.75,0.101,1,2.79,1.71,0.244
CCTAGTTTGTCAGGAGGTCACACACCGGATATGA,4.01,4.61,3.87,1.93,4.52,3.62,2.87,3.26
CCTACTGTGCCAAAAAGGTCATTGATGCCGATAA,4.41,4.52,3.97,1.73,4.42,3.26,1.48,3.38
CATCAAAGTTCAAGGTAACGTAACAGAAAGCAGC,3.8,5.15,5.74,4.51,4.38,3.04,1.39,3.49
GATACAGGGTCAAGGCCAGGGTACGCGTATTGAT,3.96,5.8,4.85,2.61,5.97,3.95,1.51,2.65
TCAGACAGGAGAAGGTAACTCAGGTACGCAGTCG,-0.2,0.286,0.356,1.23,0.47,0.913,0.177,-0.0806
GCTCGCAGGCCATTTGGGTCACTCAATGACGGGC,1.93,1.23,1.41,0.0952,0.671,1.93,0.651,0.416
TCCTGTAGATCAATAGAGGTTAAGAAAGTGCGCT,1.25,0.701,0.381,1.41,1.19,2.29,-0.00152,0.39
TCTTGTAGATCCACAGGAGGTTAAGAAAGATCGA,0.545,0.509,0.319,0.48,0.994,0.962,0.0268,-0.139
CGTCCAAGGTCATAGGAGATCAGTGAAGACAGAT,3.65,5.88,6.14,4.11,6.2,3.82,2.46,3.14
CGAACTAGGTCATTGACAGCACAGTGAATAGTAA,2.36,3.46,4.03,2.29,2.47,2.31,0.694,1.08
TCATATAGGGAAAAGGTGAAAGTCGGTGTGGTAA,2.04,1.27,0.821,2.07,1.93,1.27,0.582,0.643
ACTATTAGTTCACTTAGGGCAACCGATACGACGC,1.93,2.02,2.25,2.72,1.04,3.1,0.596,2.32
CCTTCTGGGCCAAAGGTCATTGATTCCAATGCTC,4.44,5.8,4.73,1.41,6.15,3.44,0.658,2.23

Sequence,PBM binding z-score [1],PBM binding z-score [2],PBM binding z-score [3],PBM binding z-score [4],PBM binding z-score [5],PBM binding z-score [6],PBM binding z-score [7],PBM binding z-score [8]
CGAGCTAGGTCAGAACAGGACAGTGAAGGATGAT,2.11,2.12,3.53,0.0691,1.07,3.47,-0.106,-0.325
GCTAGTTGGTCAATAAAAGGTCACACACCGGTCG,5.51,6.07,5.18,0.854,5.51,3.66,1.83,2.11
ACAATTAGTTGAGACGAGGGCAACCGATAGGTTG,1.5,0.974,0.94,0.611,0.718,2.74,0.375,1.07
AGAATGAAGTTAAGATCAGGGAAACAGAATACAT,-0.296,0.141,0.297,-0.544,0.166,0.135,-0.599,-0.0314
TCTGCTACGTCAACGATGGTCAGCTAATCTGCTA,-0.67,-0.316,-0.0659,0.0473,-0.261,-0.616,-0.92,-1.61
GCGACTAGGGCAAAGCAGGTTACCATAAGGTTGG,0.924,0.573,1.01,-0.427,0.44,2.98,0.052,-0.405
CCGACTGGGGCATAACGTTACCATAAGCCAGCCC,-0.131,-0.0174,0.122,-0.083,-0.0796,-0.497,-0.431,-0.0002
TCTGCTAGATCAACGATGGTCAGCTAATCTGCTA,-0.588,-0.514,-0.512,-0.127,-0.276,-0.945,-1.71,-1.45
TCGAGTAGGTTAGGCGGGGCATTCAGCCAACATA,0.241,0.2,-0.0839,-0.0244,0.0673,0.994,-0.341,0.0165
TCTTGTAGATCAACAGGAGGTGAAGAAAGATCGA,0.000947,0.381,0.0903,0.184,0.315,0.726,-0.344,-0.884
TCGAGTAGGTTAGTCGGGTCATTCAGCCAACATA,2.2,1.93,1.5,0.747,2.1,3.06,1.48,2.35
TATACAGGGTCAAAGACCAGAGTACGAATGTCGA,2.94,5.15,4.53,2.82,5.89,3.2,0.651,2.81
ATATGTAGGTTATCAGGTCATTCAGTTTGCGCAT,3.6,3.19,2.93,1.91,3.12,3.72,3.81,3.81
TCATATAGGTAATACAGATGAAAGTCGGCATCTA,-0.481,0.349,0.543,1.28,1.09,-0.0206,-0.254,0.0563
CGTCCAAGGTCAATGCTACGTCAGTGAAAGCATT,4.04,5.67,6.18,3.58,4.83,3.53,1.75,2.18
CTTATTAGTTGACCATAAGGGCAACCGAAGCTCG,2.23,1.24,1.13,0.578,0.722,2.04,1.36,0.553
CCTACTGGGCCATTCAGAGGTCAGTGATCATATG,3.78,4,2.75,0.291,2.29,2.18,0.651,1.13
TTATATAGGTAAATGCTAGGTGAAAGTCCGATCT,0.66,0.442,0.423,0.585,0.781,1.62,0.619,0.705
AGAACGAGAGCACGCTGAGTTGATAGCAGAGTAG,-1.13,-0.185,0.0866,-0.192,-0.166,-0.571,-1.24,-0.355
GGAGCGAGGGCAAAGTTGATAGCATCTGTCGACG,0.881,1.71,1.34,2.06,1.7,0.838,-0.34,0.99
